# Screening results as filed in PubChem BioAssay.
# The list is a sample of the results.
# aSyn 5UTR act = Activators via SNCA 5'UTR binding, MLPCN | AID 1814, 2009 | activity score, % (tested at 7.5 µM), hits read low | alpha-synuclein 5'UTR reporter, activators screen | 7.1% of 300,000 active; in the data active means activity score below about -60%
# * = called active by the depositor.
SMILES,aSyn 5UTR act
Cc1cn(-c2ccc(Br)cc2)[nH]c1=O,-79*
O=C(Nc1nccs1)c1ccc(CSc2ccccc2)o1,-126*
O=C(/C=C\Nc1ccc(Br)cc1)c1cccnc1,-69*
CCN(CC)c1nc(C)nc2c1cnn2CCc1ccccc1,-185*
COc1ccc(N=C2S/C(=C\c3ccc(Cl)c([N+](=O)[O-])c3)C(=O)N2CCN(C)C)cc1,81
Cc1ccc(OCc2cc(C(=O)N3CCN(c4ccccc4)CC3)no2)cc1C,-155*
C/C(=N/NC(=O)c1cccs1)c1ccco1,-100*
CC1(C)CC(=O)c2sc(NC(=O)c3ccco3)nc2C1,-120*
Nc1nc(NC(=O)c2cccs2)nn1-c1ccccc1,-115*
COc1cc(/C=N\Nc2nc3ccccc3[nH]2)cc(OC)c1OC,-82*
Cc1ccc(SCC(=O)Nc2ccc(-c3nnc(-c4ccco4)o3)cc2)cc1,-106*
Cc1c(C(=O)Nc2ccccc2)sc2nc[nH]c(=O)c12,-72*
COc1cccc(C(NC(C)=O)c2ccc3cccnc3c2O)c1 (stereo unspecified),72
N#C/C(=C\c1cccnc1)c1nc2c(s1)CCCC2,-141*
Cc1cc(C)c2c(n1)sc1c(=O)n(CC(=O)c3ccccc3)cnc12,-132*
C#CCN1C(=O)S/C(=C\c2ccc(-c3ccc(Cl)c(C(=O)O)c3)o2)C1=O,-93*
COc1ccccc1NC(=O)COc1ccccc1C(=O)c1cnn(-c2ccccc2)c1,-136*
O=C(NC1CCCCCC1)c1cc2c(=O)n3ccccc3nc2s1,-85*
O=C(CSc1nc2ccc(Cl)cc2[nH]1)c1cccs1,-113*
O=C(Nc1ccc2c(c1)OCCO2)c1cccc(Br)c1,-150*
CCOc1ccc(NC(=S)NNC(=O)c2cc(Br)ccc2Cl)cc1,-109*
Cc1[nH]n(-c2ccccc2)c(=O)c1N=Nc1ccccc1O,50
COc1ccc(-c2cc3ncc(C(C)=O)c(C)n3n2)cc1,-137*
COc1ccccc1OCCNC(=O)c1ccc2c(c1)OCCO2,-68*
CCN(CC)c1ccc(C=N/C(C#N)=C(\N)C#N)cc1,-138*
SMILES,aSyn 5UTR act
CCCc1cc(C(=O)NCc2cccs2)no1,-141*
COc1ccc(-c2cnc3c(-c4ccc(F)cc4)cnn3c2N)cc1,-241*
Cc1nn(-c2ccccc2Cl)c(Cl)c1/C=N/Nc1cccc(C(=O)O)c1,103
O=[N+]([O-])c1cccnc1NCCc1ccccc1,-159*
NC(=O)c1ccccc1N/C=C/C(=O)c1ccco1,-97*
Cn1cccc1C(=O)C(=O)Nc1ccccc1,-112*
COc1ccccc1CCCNC(=O)C1CCC(=O)N(Cc2ccccc2F)C1 (stereo unspecified),-130*
O=C(Nc1cccc(S(=O)(=O)N2CCCCCC2)c1)c1ccc2ccccc2n1,-89*
COc1cc(/C=N/NC(=O)c2ccoc2C)cc(OC)c1OC,-81*
